# Data from PubChem BioAssay AID1159580 (chemical genetic matrix, 2015).
# Where “and” joins values, the source holds several entries; their conditions need not be identical. Equal entries are not always repeated. The campaign covered roughly 5,500 compounds. About 2,000 (36%) were called active. Another 18% or so got no clear call; they are omitted. The list shows a part of the results. Values without a mark were called inactive. No stated cut-off is given here; in the data, active means normalized growth mostly below about 0.91 (no sharp cut-off); inconclusive means no clear call, values can overlap the other calls; inactive means mostly above about 0.92.
# Test: chemical genetic growth profiling, strain panel (AID 1159580);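 further: tested at 20 µM; growth read once vehicle control cultures reached saturation at 30 °C; 1 = growth at the plate median or of vehicle wells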
# Details: S. cerevisiae deletion strains, growth OD
compound,measurement,setting,value
COc1cc2c(cc1OC)[C@@H]1C(=O)c3ccc4c(c3O[C@@H]1CO2)C=CC(C)(C)O4,normalized growth,"locus YAL013W, strain DEP1, stronger effect = lower value",0.993
same,normalized growth,"locus YAL021C, strain ccr4, stronger effect = lower value",1.05
same,normalized growth,"locus YAL026C, strain drs2, stronger effect = lower value",1.02
same,normalized growth,"locus YAL030W, strain snc1, stronger effect = lower value",1.02
same,normalized growth,"locus YBL061C, strain skt5, stronger effect = lower value",1.01
same,normalized growth,"locus YBR009C, strain hhf1, stronger effect = lower value",0.938
same,normalized growth,"locus YBR021W, strain FUR4, stronger effect = lower value",0.972
same,normalized growth,"locus YBR023C, strain chs3, stronger effect = lower value",1.01
same,normalized growth,"locus YBR171W, strain sec66, stronger effect = lower value",0.993
same,normalized growth,"locus YBR229C, strain ROT2, stronger effect = lower value",0.99
same,normalized growth,"locus YBR231C, strain swc5, stronger effect = lower value",0.99
same,normalized growth,"locus YBR279W, strain paf1, stronger effect = lower value",1.01
same,normalized growth,"locus YCL011C, strain gbp2, stronger effect = lower value",0.98
same,normalized growth,"locus YCL016C, strain dcc1, stronger effect = lower value",1
same,normalized growth,"locus YCL029C, strain bik1, stronger effect = lower value",0.971
same,normalized growth,"locus YCL069W, strain vba3, stronger effect = lower value",1
same,normalized growth,"locus YCR088W, strain abp1, stronger effect = lower value",1.01
same,normalized growth,"locus YDL005C, strain med2, stronger effect = lower value",1.03
same,normalized growth,"locus YDL035C, strain GPR1, stronger effect = lower value",0.976
same,normalized growth,"locus YDL040C, strain nat1, stronger effect = lower value",1
same,normalized growth,"locus YDL074C, strain BRE1, stronger effect = lower value",0.994
same,normalized growth,"locus YDL101C, strain DUN1, stronger effect = lower value",0.976
same,normalized growth,"locus YDL134C, strain PPH21, stronger effect = lower value",0.99
same,normalized growth,"locus YDL185W, strain tfp1, stronger effect = lower value",0.97
same,normalized growth,"locus YDL192W, strain arf1, stronger effect = lower value",0.964
same,normalized growth,"locus YDR001C, strain nth1, stronger effect = lower value",1.01
same,normalized growth,"locus YDR069C, strain doa4, stronger effect = lower value",1
same,normalized growth,"locus YDR101C, strain arx1, stronger effect = lower value",0.988
same,normalized growth,"locus YDR137W, strain rgp1, stronger effect = lower value",0.88
same,normalized growth,"locus YDR150W, strain NUM1, stronger effect = lower value",0.987
same,normalized growth,"locus YDR159W, strain sac3, stronger effect = lower value",0.898
same,normalized growth,"locus YDR162C, strain NBP2, stronger effect = lower value",1.01
same,normalized growth,"locus YDR195W, strain ref2",1.1
same,normalized growth,"locus YDR297W, strain sur2, stronger effect = lower value",0.993
same,normalized growth,"locus YDR318W, strain mcm21, stronger effect = lower value",0.966
same,normalized growth,"locus YDR334W, strain swr1, stronger effect = lower value",1.02
same,normalized growth,"locus YDR335W, strain msn5, stronger effect = lower value",1.02
same,normalized growth,"locus YDR388W, stronger effect = lower value",0.974
same,normalized growth,"locus YDR392W, strain spt3, stronger effect = lower value",0.607 (active)
same,normalized growth,"locus YDR502C, strain sam2, stronger effect = lower value",0.981
same,normalized growth,"locus YEL003W, strain gim4, stronger effect = lower value",1.01
same,normalized growth,"locus YEL037C, strain rad23, stronger effect = lower value",1.03
same,normalized growth,"locus YEL061C, strain CIN8 (second series), stronger effect = lower value",1.02
same,normalized growth,"locus YEL061C, strain CIN8, stronger effect = lower value",0.995
same,normalized growth,"locus YER015W, strain faa2, stronger effect = lower value",1.01
same,normalized growth,"locus YER016W, strain bim1, stronger effect = lower value",1.01
same,normalized growth,"locus YER110C, stronger effect = lower value",0.962
same,normalized growth,"locus YER111C, strain swi4, stronger effect = lower value",1.04
same,normalized growth,"locus YER155C, strain BEM2 (second series), stronger effect = lower value",0.991
same,normalized growth,"locus YER155C, strain BEM2, stronger effect = lower value",0.988
same,normalized growth,"locus YER167W, strain BCK2, stronger effect = lower value",0.955
same,normalized growth,"locus YFR010W, strain ubp6, stronger effect = lower value",1.01
same,normalized growth,"locus YGL078C, strain dbp3, stronger effect = lower value",0.973
same,normalized growth,"locus YGL086W, strain mad1, stronger effect = lower value",0.958
same,normalized growth,"locus YGL167C, strain pmr1, stronger effect = lower value",1
same,normalized growth,"locus YGL173C, strain kem1, stronger effect = lower value",0.978
same,normalized growth,"locus YGL227W, strain vid30, stronger effect = lower value",1
same,normalized growth,"locus YGL240W, strain doc1, stronger effect = lower value",0.98
same,normalized growth,"locus YGL248W, strain PDE1, stronger effect = lower value",0.986
same,normalized growth,"locus YGL253W, strain hxk2, stronger effect = lower value",0.996
same,normalized growth,"locus YGR078C, strain PAC10, stronger effect = lower value",1.01
same,normalized growth,"locus YGR135W, strain pre9, stronger effect = lower value",0.987
same,normalized growth,"locus YGR229C, strain SMI1, stronger effect = lower value",0.983
same,normalized growth,"locus YGR252W, strain gcn5, stronger effect = lower value",0.891
same,normalized growth,"locus YHR013C, strain ard1, stronger effect = lower value",0.993
same,normalized growth,"locus YHR027C, strain rpn1, stronger effect = lower value",1
same,normalized growth,"locus YHR030C, strain SLT2, stronger effect = lower value",0.986 and 0.96
same,normalized growth,"locus YHR079C, strain IRE1 (second series), stronger effect = lower value",0.987
same,normalized growth,"locus YHR079C, strain IRE1, stronger effect = lower value",0.954
same,normalized growth,"locus YHR094C, strain hxt1, stronger effect = lower value",0.978
same,normalized growth,"locus YHR129C, strain ARP1, stronger effect = lower value",0.989
same,normalized growth,"locus YHR142W, strain chs7, stronger effect = lower value",0.996
same,normalized growth,"locus YHR200W, strain rpn10, stronger effect = lower value",0.965
same,normalized growth,"locus YIL066C, strain RNR3, stronger effect = lower value",0.964
same,normalized growth,"locus YIL073C, strain SPO22, stronger effect = lower value",0.937
same,normalized growth,"locus YIL125W, strain kgd1, stronger effect = lower value",0.979
same,normalized growth,"locus YIR030C, strain dcg1, stronger effect = lower value",0.979
same,normalized growth,"locus YJL092W, strain hpr5, stronger effect = lower value",1
same,normalized growth,"locus YJL095W, strain BCK1 (second series), stronger effect = lower value",0.988
same,normalized growth,"locus YJL095W, strain BCK1, stronger effect = lower value",0.998 and 0.956
same,normalized growth,"locus YJL115W, strain asf1, stronger effect = lower value",1.01
same,normalized growth,"locus YJL129C, strain trk1, stronger effect = lower value",0.985
same,normalized growth,"locus YJL134W, strain LCB3, stronger effect = lower value",0.975
same,normalized growth,"locus YJL154C, strain vps35, stronger effect = lower value",1.01
same,normalized growth,"locus YJL164C, strain tpk1, stronger effect = lower value",1
same,normalized growth,"locus YJL166W, strain qcr8, stronger effect = lower value",0.959
same,normalized growth,"locus YJL168C, strain set2, stronger effect = lower value",0.972
same,normalized growth,"locus YJL187C, strain SWE1 (second series), stronger effect = lower value",0.993
same,normalized growth,"locus YJR043C, strain POL32, stronger effect = lower value",0.987
same,normalized growth,"locus YJR066W, strain TOR1, stronger effect = lower value",0.915
same,normalized growth,"locus YJR075W, strain HOC1, stronger effect = lower value",0.973
